Giardia FBPA inh = inhibitors of Giardia lamblia fructose-1,6-bisphosphate aldolase; A8B2U2; purified Giardia FBPA; Potency, µM (doses to about 59.6 µM), for the others: at the top dose activity, negative = inhibition, actives largely listed as inhibitors; 290,000 tested, 0.71% active; further: potency means the concentration at half of the fitted maximal effect; on the % scale 0 is the no-effect control and ±100 the full control effect; nearly all actives have a fitted effect of over 55% in size
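Giardia FBPA (40 nM reagent) was preincubated 10 min at RT with compound (up to 57.5 uM final), then substrate plus GAPDH/TPI/NAD/arsenate coupling system with diaphorase/resazurin was added; resorufin fluorescence (525/598 nm) was read after 20 min.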
LmPK inh = blocks Leishmania mexicana pyruvate kinase activity | Q27686 | purified LmPK, Kinase-Glo ATP luminescence, 1 h | Potency, µM (titrated, usually from 57.5 µM), inactives show at the highest dose activity change, negative = inhibition, hits mostly inhibitors | 290,000 tested, 0.37% active | AID 1721; further: potency means the concentration at half of the fitted maximal effect; on the % scale 0 is the no-effect control and ±100 the full control effect
Target sequence (Q27686 whole entry, looked up): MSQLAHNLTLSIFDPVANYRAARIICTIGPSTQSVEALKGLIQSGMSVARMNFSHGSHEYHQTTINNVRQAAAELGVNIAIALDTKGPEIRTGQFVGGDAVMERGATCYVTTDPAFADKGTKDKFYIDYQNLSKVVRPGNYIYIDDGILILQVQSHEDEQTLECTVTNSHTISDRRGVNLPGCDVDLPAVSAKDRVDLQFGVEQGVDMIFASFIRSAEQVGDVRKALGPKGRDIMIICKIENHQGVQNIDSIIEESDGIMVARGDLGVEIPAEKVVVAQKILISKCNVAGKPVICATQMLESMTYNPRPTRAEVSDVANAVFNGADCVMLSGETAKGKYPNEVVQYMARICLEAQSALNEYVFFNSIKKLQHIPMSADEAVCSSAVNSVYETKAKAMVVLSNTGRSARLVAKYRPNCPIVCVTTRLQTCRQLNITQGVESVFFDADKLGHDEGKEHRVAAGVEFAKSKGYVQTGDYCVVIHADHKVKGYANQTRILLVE
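qHTS format; LmPK 0.1 nM; substrates PEP 0.5 mM and ADP 0.1 mM. One-hour room-temperature incubation, then coupled luciferase luminescence; 0.5 nM enzyme wells mark activation.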
Tb PYK inh = T. brucei pyruvate kinase inhibition. Potency, µM (titrated, usually from 76.8 µM), inactives show at the top dose activity, negative = inhibition, usual class: inhibitors. Q57TT1. TbPYK enzyme, Kinase-Glo Plus ATP luminescence, 45 min. 410,000 tested, 0.12% active; further: potency means the concentration at half of the fitted maximal effect; on the % scale 0 is the no-effect control and ±100 the full control effect; nearly all actives have a fitted effect of over 50% in size
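Screened from lowest to highest concentration, compounds were pinned into TbPYK/substrate mixtures, and ADP (130 uM final) was added. Plates sat at room temperature for 45 min prior to Kinase-Glo Plus detection by luminescence.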
CHX counter = counter-screen hit for Shiga toxin inhibitors, cycloheximide; 300,000 tested, 12% active; AID 2314; max response, %; cell reporter, cycloheximide protein synthesis inhibition counterscreen; in the data active means max response mostly above about 13%, no sharp cut-off; inactive means mostly below about 14%; further: read at 38.3 µM for the half of the compounds with a filed dose; 0% is about no effect
Shiga toxin inh = inhibitors of Shiga toxin in Vero cells; Vero cells, Shiga toxin protein synthesis inhibition reporter; inhibition, % at 38.7 µM; 290,000 tested, 9.2% active; AID 2315; in the data active means inhibition mostly above about 28%, no sharp cut-off; inactive means mostly below about 43%; further: 0% is about no effect
RE007 growth inh = less growth of the S. pombe RE007 Vpr strain | S. pombe RE007 Vpr strain, BacTiter-Glo ATP luminescence, 24 h | Potency, µM (titrated, usually from 92.2 µM), for the others: at the top dose activity change, negative = less growth, most hits filed as inhibitors | 360,000 tested, 0.21% active | AID 651644; active means well fitted falling curve with a large enough effect; inconclusive means small, poorly fitted or top-dose-only effect; inactive means no such curve, though single readings can be large or run the other way; further: potency means the concentration at half of the fitted maximal effect; on the % scale 0 is the no-effect control and ±100 the full control effect; nearly all actives have a fitted effect of over 50% in size
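Fission yeast strain RE007, carrying one chromosomally integrated HIV-1 vpr copy, was seeded at OD 0.01 in PMG+AL medium with 23 nL pinned compound. After 24 h at 30 °C and 99% humidity, viability was read by BacTiter-Glo luminescence.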
An asterisk follows results filed as active; ? = inconclusive; . = no result shown; [ ] = another dose, or the depositor's remark. The entries come from a sample that favours hits as a whole. Unless noted, the call rests on the fitted dose curve; in most records, active means well fitted curve in the direction sought with a large enough effect; inconclusive means small, poorly fitted or top-dose-only effect, or another doubt; inactive means no such curve, though single readings can be large; an effect the other way counts as inactive or inconclusive.

SMILES | Giardia FBPA inh | LmPK inh | Tb PYK inh | CHX counter | Shiga toxin inh | RE007 growth inh
C/C(=C(/CCO)SS/C(CCO)=C(\C)N(C=O)Cc1cnc(C)nc1N)N(C=O)Cc1cnc(C)nc1N | . | . | -1% | . | . | .
Cc1cccc(Nc2ncc3c(n2)CC(c2ccco2)CC3=O)c1 (configuration not stated) | 1% | 6% | 3% | 15* | 20 | -17%
O=C(COC(=O)c1ccc2ncsc2c1)Nc1cc(Cl)ccc1F | . | . | -12% | . | . | ?
O=C(Nc1ccc(C(=O)N2CCN(c3ccccc3F)CC2)cc1)C1=CSCCO1 | . | -4% | -1% | 26* | 31* | -12%
COc1cc2[nH]c(Cl)c([N+](=O)[O-])c2cc1OC | 5µM* | 2% | ? | -1 | -3 | 5%
O=C(NCc1ccccc1)N1CCC(CO)(CCc2ccccc2)CC1 | 5% | -5% | -1% | 1 | -14 | 2%
COc1cc(NC(=O)c2cccs2)ccc1NC(=O)c1ccco1 | -8% | 4% | 5% | 40* | 127* | 5%
N#Cc1c(N2CCCC2)nsc1-c1ccccc1 | 10% | 1% | 5% | 52* | 102* | -15%
COc1ccc(CNC(=O)CSCc2ccccc2Cl)cc1 | -3% | 1% | -6% | 62* | 66* | 0%
N/C(CC1CC1(Cl)Cl)=N\OC(=O)c1ccccc1 (configuration not stated) | 3% | -1% | 5% | 45* | 71* | -16%
COc1ccc(CCNC(=O)CN2C(=O)NC3(CCCCC3)C2=O)cc1 | . | . | 1% | . | . | -11%
CC(=O)Nc1cccc(NC(=O)c2c(-c3ccccc3)c(-c3ccccc3)nn(C)c2=O)c1 | . | . | -2% | . | . | .
c1ccc(Cc2nnc3sc(-c4ccc5c(c4)OCCO5)nn23)cc1 | 7% | 6% | -18% | 36* | 56 | -19%
COCC1CCCCN1C(=O)c1cccc(OC2CCN(C(=O)C3CC3)CC2)c1 (configuration not stated) | . | -10% | 28% | 50* | 81* | 11%
CCNC(=O)CC1C(=O)N(c2ccccc2)C(=O)N1Cc1ccc(F)cc1 (configuration not stated) | . | . | 1% | . | . | .
CCCCCC(=O)c1c(C)[nH]c(C(=O)OCC)c1C | -2% | 1% | -9% | 17* | 104* | -16%
COc1ccc(NC(=O)CSc2nccn2Cc2ccco2)cc1 | . | -2% | 2% | 56* | 124* | -9%
Cc1ccc(NC(=O)N2CCCCCC2)cc1C | . | -2% | 3% | 44* | 69* | 4%
Cc1ccc(/C=N/n2c(-c3ccccc3)n[nH]c2=S)cc1 | 23% | -14% | ? | -2 | . | 0%
Cc1cccc(-c2ncc(S(=O)(=O)C(C)(C)C)c(N)n2)c1 | 10% | 1% | -3% | 11* | 30 | 8%
COc1cc(SC)ccc1C(=O)Nc1ccc(C)cc1C | -1% | 0% | 5% | 47* | 106* | -11%
CCOc1ccc(-c2nnc(-c3ccccc3)n2-c2ccccc2)cc1 | 1% | 3% | 10% | 42* | 65 | 1%
CCSCc1nc2ccccn2c1Br | -17% | -6% | -5% | 16 | -5 | -17%
COc1ccc(C(=O)Nc2ccc(NC(=O)c3ccccc3OC)nc2)cc1 | -15% | 0% | 2% | 6 | 8 | -3%
C=C1CCC[C@]2(C)C[C@H]3OC(=O)[C@H](CNCCc4ccccc4OC)C3CC12 (some centres not stated) | -2% | . | . | . | . | .
SMILES | Giardia FBPA inh | LmPK inh | Tb PYK inh | CHX counter | Shiga toxin inh | RE007 growth inh
Cc1ccc2c(CN3CCCCC3)cc(=O)oc2c1C | 8% | -1% | 9% | 36* | 83 | 12%
O=C(Nc1ccc(N2CCCC2)cc1)C(Cl)c1ccccc1 (configuration not stated) | ? | -19% | ? | 32* | 70* | -22%
CCCCc1ccc(NC(=O)C2(C)Cc3ccccc3C(=O)O2)cc1 (configuration not stated) | . | . | -1% | . | . | .
COc1cc2c(c(OC)c1OC)-c1c(cc3c(c1OC)OCO3)C[C@@H](C)[C@](C)(O)C2 | . | . | -8% | . | . | .
O=C(CCOc1ccccc1)N1CCN(c2ccc(O)cc2)CC1 | -13% | -15% | 2% | 47* | 63* | 18%
Cn1nnnc1SCC(=O)Nc1ccc(Oc2ccccc2)cc1 | -1% | -3% | -1% | 8.9* | 22 | 11%
CCOC(=O)C1=NN(C(=O)c2ccc(OC)cc2)C(O)(c2ccc(Cl)cc2)C1 (configuration not stated) | 21% | 4% | -4% | -1 | 19 | -5%
CN1CCN(C(=O)c2cc(COc3c(F)cccc3F)on2)CC1c1ccccc1 (configuration not stated) | 2% | -14% | -9% | -2 | 3 | -11%
COC(=O)Cn1c(SCCOc2ccccc2Cl)nc2ccccc21 | . | . | 0% | . | . | .
Cc1ccc(N2CCN(c3ncnc4onc(-c5ccc(F)cc5)c34)CC2)c(C)c1 | . | . | 1% | . | . | .
CO[C@H]1COC(=O)[C@H](C)COC(=O)[C@@H](Cc2ccccc2)NC(=O)C/C=C\[C@H]1C | -2%[12.9 µM] | . | . | . | . | .
C/C(=N\Nc1ccc([N+](=O)[O-])cc1)c1ccco1 | 0% | -1% | -2% | 47* | 34* | 8%
Cc1ccccc1NC(=O)c1nc(S(C)(=O)=O)ncc1Cl | 8% | -5% | -1% | 42* | 48* | -2%
COc1c(Cl)cnn(-c2ccc(C)cc2)c1=O | 5% | -5% | 5% | 25* | 66* | 11%
CCOc1ccc(NC(=O)Nc2ccccc2SC)cc1 | -2% | 7.9µM* | -9% | 33* | 66* | -7%
N#Cc1c(SCC(N)=O)nsc1SCc1ccc(Cl)cc1 | -2% | 0% | 4% | 5 | -8 | 5%
O=c1[nH]c(=S)[nH]c2c1C(c1ccc(Cl)cc1)OC(CCc1ccccc1)C2 (configuration not stated) | . | . | -5% | . | . | 3%
CC1(C)CC(NC(=O)C23CCC(C)(C2Br)C3(C)C)CC(C)(C)N1 (configuration not stated) | 6% | 3% | 2% | -1 | 15 | -7%
COc1ccc(C(=O)O/N=C(/c2cccs2)C(C)(C)C)cc1 | 0% | -3% | -3% | -1 | 12 | 12%
Cc1ccc(C(=O)NCC(=O)NCC(=O)OCC(=O)c2ccc(F)cc2)cc1 | 2% | 1% | 0% | -3 | -9 | -6%
Cc1ccnc(NC(=O)c2ccc([N+](=O)[O-])o2)c1 | -29% | -26% | -6% | 68* | 133* | ?
CN(C)c1ccc(NC(=O)COC(=O)CNC(=O)c2cccs2)cc1 | . | . | 0% | . | . | 3%
CCOC(=O)C(CC(=O)c1ccccc1)CC(=O)c1ccccc1 | 4% | 1% | -2% | 39* | 113* | ?
Nc1ccc(Nc2nc(-c3cc4ccccc4oc3=O)cs2)cc1 | -4% | -8% | -2% | 43* | 116* | ?

Screening data from PubChem BioAssay.
